Source: PubChem
In the library only some 3.5% were active in any assay of this set; here they are far more common.
Anthrax LF prot – Bacillus anthracis LF protease inhibitors, primary screen, biochemical, multiplex microsphere, MLPCN library | Lethal factor (Bacillus anthracis), P15917 | multiplex microsphere protease cleavage assay | inhibition, % at 10 µM | 0.12% of 360,000 active | AID 588501, 2011
Target sequence (P15917 whole entry, looked up): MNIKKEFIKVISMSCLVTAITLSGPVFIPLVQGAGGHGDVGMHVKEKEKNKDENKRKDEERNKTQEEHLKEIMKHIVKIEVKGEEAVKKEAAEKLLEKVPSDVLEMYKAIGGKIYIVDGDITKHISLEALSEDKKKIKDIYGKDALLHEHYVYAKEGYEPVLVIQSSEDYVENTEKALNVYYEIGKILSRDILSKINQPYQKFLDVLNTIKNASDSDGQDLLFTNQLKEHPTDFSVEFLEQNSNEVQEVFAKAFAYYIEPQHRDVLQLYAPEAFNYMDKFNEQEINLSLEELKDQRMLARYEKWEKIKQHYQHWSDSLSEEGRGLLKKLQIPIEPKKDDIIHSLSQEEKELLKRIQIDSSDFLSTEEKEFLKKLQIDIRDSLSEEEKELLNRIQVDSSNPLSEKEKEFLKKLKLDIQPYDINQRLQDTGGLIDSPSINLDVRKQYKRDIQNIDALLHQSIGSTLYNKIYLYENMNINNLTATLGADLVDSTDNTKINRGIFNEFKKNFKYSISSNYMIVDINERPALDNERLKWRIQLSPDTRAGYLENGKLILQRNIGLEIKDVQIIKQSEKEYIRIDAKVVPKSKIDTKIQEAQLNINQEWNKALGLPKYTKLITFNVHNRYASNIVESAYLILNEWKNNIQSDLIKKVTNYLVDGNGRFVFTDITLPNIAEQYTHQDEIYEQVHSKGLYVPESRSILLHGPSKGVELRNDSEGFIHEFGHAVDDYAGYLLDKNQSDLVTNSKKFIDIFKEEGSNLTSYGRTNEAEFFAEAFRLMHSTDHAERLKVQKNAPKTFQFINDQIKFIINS
BoNT-A LC inh2 – BoNT/A light chain protease inhibitors, primary screen, biochemical, flow cytometry, MLPCN library. Botulinum neurotoxin type A light chain protease (Clostridium botulinum A str. ATCC 3502). multiplex microsphere protease substrate cleavage. inhibition, % at 10 µM. 0.17% of 360,000 active
BoNT-F LC inh – BoNT/F light chain protease inhibitors, primary screen, biochemical, flow cytometry, MLPCN library. Botulinum neurotoxin type F light chain protease (Clostridium botulinum). Multiplex microsphere protease cleavage assay. inhibition, % at 10 µM. 0.22% of 360,000 active; in the data active = inhibition above about 35%, passing the limit was not always enough; inconclusive = no clear call, values can overlap the other calls
Bead autofluor – counter-screen for toxin protease inhibitors: compound fluorescence | compound autofluorescence counterscreen, microsphere flow cytometry; stronger effect = higher value | fluorescence intensity (concentration not given with the values) | 3.1% of 360,000 active | AID 624483; in the data active = fluorescence intensity above about 16000; inconclusive = no clear call, values can overlap the other calls
Each line names hits and unclear results; the compound was inactive in the other large screens. Cut-off read from the data, not from the text of the source, unless noted: active = inhibition above about 30%; inconclusive = no clear call, values can overlap the other calls; inactive = below that.

CCOC(=O)c1nnn(-c2nonc2N)c1-c1ccccc1	Bead autofluor 23505
CCOc1ccccc1NC(=O)CSc1nnc(CCC(=O)Nc2ccccc2F)n1C	none
O=C(N/N=C/c1ccc(Cl)cc1Cl)c1ccc2nc[nH]c2c1	none
O=C(CCS(=O)(=O)Cc1ccccc1)N1CCN(Cc2ccccc2)CC1	none
COc1cc(/C=N/N2C(=O)C3C4C=CC(CC4)C3C2=O)ccc1O (stereo not drawn)	none
CC(=O)Nc1cc(C(F)(F)F)ccc1OCCOc1ccccc1	BoNT-A LC inh2 inconclusive, Bead autofluor 21706
CC(=NNC(=S)N1CCCC1)c1ccccn1	none
CN(C)CC(=O)c1ccc(-c2ccccc2)cc1	Bead autofluor 20222
Fc1ccc(CNC2CN3CCC2CC3)cc1 (stereo not drawn)	none
COc1ccc(CN(C(=O)CN2C(=O)COc3ccccc32)C2CCCC2)c(OC)c1	Bead autofluor 21877
COC(=O)C(NC(=O)C(NC(=O)c1ccccc1)C(C)C)C(C)C (stereo not drawn)	Bead autofluor 22539
CC(C)(C)NC(=O)CSc1n[nH]c(=O)n1-c1ccccc1	Bead autofluor 20863
CSc1ccc(N2CCN(CCCNC(=O)Nc3ccccc3F)CC2)cc1	Bead autofluor 24815
Cc1cccn2c(=O)c3cc(C(=O)NCc4ccco4)c(=N)n(C(C)C)c3nc12	Bead autofluor 16268
Cc1cccc(NC(=O)NCC(F)(F)F)n1	BoNT-A LC inh2 inconclusive, Bead autofluor 19660
CCOC(=O)c1cnc(SC2CC(=O)N(c3ccc(C)cc3)C2=O)nc1N (stereo not drawn)	Bead autofluor 24081
O=c1c2cc(N3CCOCC3)ccc2[nH]c(=S)n1Cc1ccc(Cl)cc1	Bead autofluor 16514
CC(=O)c1ccc(OC(=O)c2cccs2)cc1	Bead autofluor 24802
Cc1cc(-c2c(C(=O)N3CCOCC3)c(C)nn2-c2cccc(C(F)(F)F)c2)no1	BoNT-A LC inh2 inconclusive, BoNT-F LC inh inconclusive
COc1ccc(C2C(C(=O)OCC(=O)N3CCCCC3)CCC(=O)N2c2ccc(OC)cc2)cc1 (stereo not drawn)	none
COc1cc2c(cc1NC(=O)CSc1ccccn1)oc1ccccc12	BoNT-A LC inh2 inconclusive, Bead autofluor 20567
CCCCn1cnc2cc(NCc3ccncc3)ccc21	Bead autofluor 19414
Nc1nc(Br)c2c(F)cccc2c1-c1ccccc1	Bead autofluor 21859
O=C(O)CSc1nnc(-c2ccncc2)n1C1CCCCC1	BoNT-A LC inh2 inconclusive, Bead autofluor 19539
CCN(C(=O)COc1cc(=O)n(CC)c2ccccc12)c1cccc(Cl)c1	Bead autofluor 20694
CCOC(=O)c1c(CN2CCCCC2)n(C)c2cc(Br)c(OC)cc12	none
CC1CCCCC12NC(=O)N(CC(=O)Nc1ccc3[nH]c(=O)[nH]c3c1)C2=O (stereo not drawn)	none
COc1ccc(C2/C=C\CN(C(=O)OCC3c4ccccc4-c4ccccc43)CC(=O)N2Cc2cccc(F)c2)cc1 (stereo not drawn)	none
CCOC(=O)CN(C(=O)CSc1nnc(-c2ccc(OC)c(OC)c2)o1)c1ccccc1	BoNT-A LC inh2 inconclusive, Bead autofluor 20211
Cc1ccc(O)c(NC(=O)CCC2CCCCC2)c1	none
O=C(C1CC1)N1CCC(c2nc(-c3ccc(S(=O)(=O)NCC4CCCO4)cc3)no2)CC1 (stereo not drawn)	Bead autofluor 19413
CC(C)CCC(CCN1CCOCC1)c1ccc2c(c1)OCO2 (stereo not drawn)	Bead autofluor 20867
CCCNC(=O)NCCc1ccncc1	none
C(=N\Nc1cc(N2CCCCC2)ncn1)/c1ccco1	none
COc1ccccc1C1SCCN1S(C)(=O)=O (stereo not drawn)	none
Cc1cc(NC(=O)CSc2n[nH]c(-c3ccc(Cl)cc3Cl)n2)no1	none
N#C/C(=C\C=C\c1ccccc1)C(=O)Nc1ccccc1	none
CCCOc1ccc(C(=O)NC(=S)Nc2nc(C)c(C(=O)N(C)C)s2)cc1	Bead autofluor 18538
Cn1c(=O)cc(OCCCC(=O)N2CCCCC2)c2ccccc21	Bead autofluor 22743
C[C@@]12C(=O)N(c3cccc(F)c3)C(=O)N1[C@@H]1c3ccccc3OC[C@@H]1[C@H]2c1ccccc1	none
COc1cccc(-c2c(NC(=O)c3ccco3)n(-c3ccc(C)cc3)nc(C)c2=O)c1	Bead autofluor 16965
CCN(CC)c1ccc(C=C2C(=O)OC(c3ccccc3)OC2=O)cc1 (stereo not drawn)	none
